Rows were chosen to be rich in hits. Some 0.98% of all compounds tested hit in one or more screens of this group.
RTF Ca sens inh – cardiac RTF calcium desensitization; P19429+P45379; inhibition, % at 7.15 µM; IANBD-labeled cardiac RTF, Ca2+ fluorescence; 340,000 compounds, 0.12% hits;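 active = inhibition above the mean inhibition of all tested compounds plus 3 SD, cut at about 17% in these data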;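 also: assay run at fixed EC70 calcium of 1.6 mM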
LANA DNA inh – KSHV C-LANA DNA binding inhibition | MBP-C-LANA/FAM-LBS DNA binding, fluorescence polarization | inhibition, % at 9 µM | 340,000 compounds, 0.078% hits | AID 504423;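 active = highest replicate inhibition at or above 60% at 9 µM, even if other replicates fall short; inactive = all replicates below 60% inhibition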;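 also: 0% = neutral control wells and 100% = 4 µM acridine orange control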
Keap1-Nrf2 PPI – Keap1-Nrf2 (human) interaction inhibition. Q14145. Keap1 Kelch-Nrf2 peptide fluorescence polarization, 1536-well. inhibition, % at 9.4 µM. 340,000 compounds, 0.15% hits. AID 504523; in the data active = inhibition above about 12%;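 also: human Keap1 Kelch domain with fluorescein labeled Nrf2 9mer peptide probe; 0% = neutral control wells and 100% = peptide positive control; higher means more block of Keap1 binding to Nrf2 peptide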
Target sequence (Q14145 whole entry, looked up, the tested form may be a part): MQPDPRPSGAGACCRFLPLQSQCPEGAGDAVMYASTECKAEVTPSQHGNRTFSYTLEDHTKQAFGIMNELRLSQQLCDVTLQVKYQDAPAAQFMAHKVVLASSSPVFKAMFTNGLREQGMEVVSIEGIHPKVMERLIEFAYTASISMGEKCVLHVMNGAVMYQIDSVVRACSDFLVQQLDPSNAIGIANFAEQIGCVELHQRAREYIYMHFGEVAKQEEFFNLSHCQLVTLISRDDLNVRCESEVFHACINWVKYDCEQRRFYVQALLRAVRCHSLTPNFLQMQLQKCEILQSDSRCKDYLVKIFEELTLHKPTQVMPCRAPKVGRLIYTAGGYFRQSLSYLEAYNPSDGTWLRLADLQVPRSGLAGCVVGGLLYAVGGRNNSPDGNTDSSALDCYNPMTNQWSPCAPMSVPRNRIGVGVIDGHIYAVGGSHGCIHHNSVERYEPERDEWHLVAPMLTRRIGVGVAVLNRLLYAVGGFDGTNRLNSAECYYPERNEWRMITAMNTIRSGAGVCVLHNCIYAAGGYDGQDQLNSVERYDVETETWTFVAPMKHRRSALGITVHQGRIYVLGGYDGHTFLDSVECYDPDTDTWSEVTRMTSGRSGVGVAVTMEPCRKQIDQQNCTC
LANA-H2A inh – blocks KSHV LANA binding to histone H2A/H2B. inhibition, % (concentration not given with the values). Q9QR71. cell-free LANA-H2A/H2B peptide, fluorescence polarization. 320,000 compounds, 0.6% hits; in the data active = inhibition mostly above about 10%, no sharp cut-off; inactive = mostly below about 6.7%
RTF Ca sens act – cardiac RTF calcium sensitization; AID 493008; activation, % at 7.2 µM; IANBD-labeled TnC RTF fluorescence at EC20 calcium; 0% EC20 calcium, 100% full calcium; 340,000 compounds, 0.24% hits; P19429+P45379;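 active = activation above the mean over all tested compounds plus 3 SD, cut at about 30% in these data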;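 also: rise in fluorescence read as greater calcium sensitivity of cardiac thin filaments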
Active calls of the source: *; . = no result given; + = active, no number; ! = not confirmed by another sample.

SMILES	RTF Ca sens inh	LANA DNA inh	Keap1-Nrf2 PPI	LANA-H2A inh	RTF Ca sens act
NC(=O)c1cnn2c(-c3ccc(Cl)cc3Cl)ccnc12	-4.0	0.9	0.2	-2.7	0.4
C[C@@H]1C[C@H]2[C@@H]3CCC4=CC(=O)C=C[C@]4(C)[C@@]3(F)[C@@H](O)C[C@]2(C)[C@@]1(O)C(=O)COP(=O)(O)O	-9.1	-2.7	-6.0	46.7*!	6.4
O=C(O)CC1Cc2ccccc2C1C(=O)O (configuration not stated)	-16.1	1.1	-1.5	.	3.3
N#CC1(C#N)C(c2ccccc2)OC23CCCCC2C1(C#N)C(=N)O3 (configuration not stated)	-24.4	44.1	21.2*	8.2	30.4*
O=C(CCCc1ccccc1)NCCc1ccc(F)cc1	0.9	10.3	0.2	12.1	5.8
CCCCCCCCOc1ccc(C2OC34CCCCC3C(C#N)(C#N)C2(C#N)C(=N)O4)cc1 (configuration not stated)	-39.6	56.3	27.6*	3.8	21.7
CC(C)NC(=O)c1ccc(NC(=O)CC2SC(N3CCCC3)=NC2=O)cc1 (configuration not stated)	5.3	1.2	2.2	+	-1.2
O=C(O)C(c1ccccc1)N1C(=O)/C(=C\c2ccc(-c3ccccc3Cl)o2)SC1=S (configuration not stated)	-1.7	0.2	0.5	-9.9	2.4
COc1ccc(S(=O)(=O)N(C)CC(=O)N2CCCC2)cc1OC	3.6	-0.4	4.5	3.2	2.3
Cc1c(Cc2ccccc2)sc(/N=C/c2ccc3ccccc3c2)c1C(N)=O	0.2	-1.3	-7.6	+	9.0
Cc1cccc(OCCn2nnc3ccccc32)c1C	-2.6	-10.7	-1.5	-3.6	4.9
Cc1ccc(O)c(NC(=O)c2cc(C)no2)c1	-7.8	-0.8	-6.9	-2.1	-3.7
Cc1cc(C(=O)COC(=O)C2=COCCO2)c(C)n1-c1ccccc1	0.0	0.1	-5.3	0.5	-7.5
CC(=O)C1C=CC(C)(C(=O)O)C2C=C(C)C(=O)C(C)(O)C12 (configuration not stated)	4.3	0.2	2.2	.	0.6
Cc1ccc2c(c1C)NC(C(=O)O)C1CC=CC21 (configuration not stated)	15.7	3.0	6.6	27.4*	-17.0
Cc1cc(C)cc(NC(=S)N2CCN(c3ncccn3)CC2)c1	5.7	-1.2	-1.7	21.3*	-4.0
C/C=C/c1ccc(OCCCCN2CC(C)CC(C)C2)c(OC)c1 (configuration not stated)	3.9	-0.5	-4.2	195.3*	5.1
COc1ccccc1NC(=O)N1CCN(C(=O)c2ccco2)CC1	-9.6	-0.1	-4.3	5.2	0.8
CCCN1CCC(NC(=O)Nc2cc(Cl)ccc2OC)CC1	-2.1	-0.2	1.6	3.6	5.2
COc1ccc(C(CNC(=O)c2cccc(S(=O)(=O)N3CCOCC3)c2)N2CCCC2)cc1 (configuration not stated)	0.3	0.6	-1.0	10.9*	-4.0
CCOC(=O)/C(=C/C1=CC(=C/N(C)C)/C(=O)O1)C(C)=O	-56.0	-34.9	-140.7	-26.4	52.9*
COc1cc(/C=C2\SC(=O)N(CCNC(=O)c3sc4cc(F)ccc4c3Cl)C2=O)cc(OC)c1OC	-6.1	-0.4	0.6	15.2*	5.5
CC(C)Oc1ccc(S(=O)(=O)N2CCOCC2)cc1NC(=O)CC1OC(=O)c2ccccc21 (configuration not stated)	-0.1	2.8	3.7	16.0*	1.8
Nc1ccc(SCC(=O)Nc2cccc([N+](=O)[O-])c2)cc1	8.3	0.3	-2.8	71.4*	-3.5
NC(=O)c1ccc(S(=O)(=O)N2CCSCC2)cc1	-3.2	-0.9	-2.5	-5.1	-3.2
SMILES	RTF Ca sens inh	LANA DNA inh	Keap1-Nrf2 PPI	LANA-H2A inh	RTF Ca sens act
Cc1ccccc1N1C(=O)C2ON(c3ccccc3)C(c3ccco3)C2C1=O (configuration not stated)	-2.4	1.3	-4.7	0.5	-0.1
CSc1nccc(Oc2cncc(Cl)c2)n1	-5.5	2.6	-4.5	11.1*	-0.6
CCCCOc1ccc(C(=O)N2CCN(c3ncccn3)CC2)cc1	4.4	-1.6	3.9	1.5	-2.7
CCCCNC(=O)c1cn(CC)c2ccc(S(=O)(=O)N3CCCC3)cc2c1=O	4.9	-0.1	1.5	0.8	-7.4
COc1ccc(-c2cc(C(=O)N3CCOCC3)c3cc(C)ccc3n2)cc1	-0.2	-0.4	-4.0	18.5*	-1.9
COc1ccccc1NS(=O)(=O)c1cc(N=N/C(C(=O)Nc2ccc(Cl)cc2)=C(/C)O)ccc1C	-4.8	-1.5	-3.0	-2.5	6.5
COc1ccc(CC(=O)Nc2nccs2)cc1OC	2.6	0.3	-4.6	-7.6	3.5
O=C(c1ccc(C(F)(F)F)cc1)N1CCN(c2ccc(N3CCOCC3)nn2)CC1	10.0	-0.1	-4.1	2.5	6.2
COC(=O)c1ccc2c(=O)[nH]c(COC(=O)CCC(=O)c3ccc(Cl)cc3)nc2c1	-39.4	2.1	-6.3	3.5	4.7
CN(C(=O)CSc1nnc(COc2ccccc2F)n1N)C1CCS(=O)(=O)C1 (configuration not stated)	-1.3	-1.8	-1.9	-3.7	-5.8
O=[N+]([O-])c1c(Nc2ccccn2)cc(Cl)c2nonc12	2.9	1.3	-11.5	3.2	33.0*
S=C1NCN(Cc2ccco2)CN1	-2.9	0.2	-1.9	5.3	-0.1
Oc1ccccc1N1CCN(C(=S)Nc2ccc(SC(F)F)cc2)CC1	-2.9	0.5	-3.4	23.1*	1.1
CN(/N=C/c1ccc(N(C)C)cc1)C1=NS(=O)(=O)c2ccccc21	-11.9	-0.9	-6.3	-4.2	61.4*
COc1ccc2c(Cl)c(C(=O)N/N=C/c3ccc4c(c3)OCO4)sc2c1	0.0	-0.6	-2.2	1.3	4.3
O=C(NCc1ccc(OC(F)(F)F)cc1)c1cccc2c1C(=O)c1ccc(N3CCCC3)cc1S2(=O)=O	-17.7	-0.6	0.2	1.6	-5.5
Cc1ccc(NC(=O)CN(C)C(=O)CCSc2ccc(F)cc2)cc1	-4.5	0.0	-4.1	17.8*	-8.8
Cc1ccc(/C=C2/Sc3ccc(C(=O)NCc4ccccn4)cc3NC2=O)cc1	-10.0	0.1	-9.0	0.5	3.7
COCCn1c(-c2ccc(NC(C)=O)cc2)nc2c1c(=O)[nH]c(=O)n2CC(C)C	-1.4	-0.7	0.4	12.8*	-3.9
Cc1cc(C)c(NC(=O)CNC(=O)c2ccc3ncsc3c2)c(C)c1	-1.2	0.3	-2.3	-2.4	-1.3
O=C(Cn1nc(C(=O)O)c2ccccc2c1=O)Nc1cc(C(F)(F)F)ccc1-n1cncn1	-4.4	-1.0	-4.2	5.3	0.1
C/C(=C\c1ccc2c(c1)OCO2)C1Nc2cccc3cccc(c23)N1	0.0	62.3*	7.0	5.3	-1.5
O=C1N[C@@H](Cc2cn(S(=O)(=O)c3ccc(F)cc3)c3ccccc23)C(=O)N[C@H]1Cc1ccccc1	.	.	.	4.8	.
Cn1c(=O)[nH]c(=O)c2c1nc(N1CCNCC1)n2Cc1cccc2ccccc12	-3.5	-0.1	-3.9	17.8*	6.1
COc1ccc(/C=C2\C(=O)NCC(=O)N2Cc2ccccc2)cc1	4.2	-0.1	-4.0	2.5	8.4
O=C(COc1ccc([N+](=O)[O-])cc1)Nc1ccc(N2CCN(C(=O)c3ccco3)CC2)cc1	-10.5	1.4	-6.9	28.4*	2.4
CC(NC(=O)CSc1nnc(COc2ccccc2)o1)c1ccccc1 (configuration not stated)	1.0	-0.9	1.6	20.3*	0.3
CC1CN(CC(=O)Nc2ccc([N+](=O)[O-])cc2Br)CC(C)O1 (configuration not stated)	-6.1	-2.8	-3.2	+	4.6
COc1ccccc1C(=O)CC(=O)c1ccccc1	-5.6	-0.7	-6.2	16.8*	-6.1
O=CNc1ccccc1	-0.9	0.7	-1.9	96.4*	-3.1
